The whole screen tested about 2,000 compounds, of which fewer than 10 were called active. Not all results are given here. Unmarked numbers belong to inactive results.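 The calls were made as follows: active = growth inhibition of at least 75% in every replicate, which also brings the mean inhibition to 75% or more; inconclusive = mean inhibition 75% or more but some replicate under 75%; inactive = the rest.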
assay: reduced viability of yeast carrying PfHsp90 – S. cerevisiae, BacTiter-Glo luminescence, antimalarial PfHsp90 inhibitor project, primary screen (AID 504594);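 also: 0% = DMSO neutral control wells and 100% = 20 µM radicicol control wells; higher value means stronger growth inhibition because the sign is flipped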; settings: S. cerevisiae expressing PfHsp90, BacTiter-Glo growth, 48 h; at 9.4 µM; stronger effect = higher value

Structure (SMILES)	growth inhibition
CCOC(=O)NN1C(=O)c2ccccc2NC1c1ccc(OC)c(OC)c1 (stereo not given)	-6.91%
Cc1ccccc1OCC(O)CN1CCN(C)CC1 (stereo not given)	2.9%
COc1cccc(N2CC34C=CC(O3)C(C(=O)O)C4C2=O)c1 (stereo not given)	-1.36%
COc1ccc(C(=O)CCN2CCc3cc(OC)c(OC)cc3C2)cc1	4.16%
COc1ccc(CCn2c(C)cc3c(c2=O)C(c2ccncc2)C(C#N)=C(N)O3)cc1OC (stereo not given)	-3.67%
O=C1Nc2ccc3sc4ccccc4c3c2C1=O	-1.28%
Cc1csc(-c2coc3cc(O)cc(C)c3c2=O)n1	23.5%
CC(C)(C)OC(=O)COc1cc(OCC(=O)OC(C)(C)C)c2c(=O)cc(-c3ccccc3)oc2c1	-8.59%
O=c1nc2cccc3c2=c(/c1=C(\O)c1ccccc1)c1ccccc1c3=O	-23.6%
CCOC(=O)c1ccc(N2C(=O)C(CC(=O)NC)N(CCc3ccc(OC)c(OC)c3)C2=S)cc1 (stereo not given)	8.13%
CC(=O)N1CCN(c2ccc(OC[C@H]3CO[C@](Cn4ccnc4)(c4ccc(Cl)cc4Cl)O3)cc2)CC1	94.4% (active)
CC(=O)c1ccc(CCCCCCCCCC(=O)O)s1	-16.6%
COc1ccc(-c2cc(=O)oc3cc(OC(C)C(=O)O)ccc23)cc1 (stereo not given)	-0.213%
Cc1ccc(P(=O)(CSC(=N)N)c2ccc(C)cc2)cc1	-1.66%
COC(=O)c1ccccc1NC(=O)NCc1ccccc1	-7.31%
COc1ccccc1C(=O)N=C1NC(=O)CC2C(=O)NCCN12 (stereo not given)	2.95%
c1ccc(-c2ccc(C(c3ccccc3)n3ccnc3)cc2)cc1 (stereo not given)	91.6% (active)
Oc1c(Cl)cc(Cl)c(Cl)c1Cc1c(O)c(Cl)cc(Cl)c1Cl	104% (active)
Cc1nc(N)sc1C(=O)N/N=C/c1ccco1	-1.68%
Cc1ccc(CSCC(=O)N2CCCC2)cc1	-5.17%
COc1cccc(C2CCCN2Cc2nc(CCC(C)C)no2)c1 (stereo not given)	11.4%
COc1cc(NC(=O)N[C@@H](Cc2ccccc2)C(=O)O)cc(OC)c1	5.35%
CC(=O)O[C@H]1C(=O)[C@@]2(C)[C@H]([C@H](OC(=O)c3ccccc3)[C@]3(O)C[C@H](OC(=O)[C@H](O)C(NC(=O)c4ccccc4)c4ccccc4)C(C)=C1C3(C)C)[C@]1(OC(C)=O)CO[C@@H]1C[C@@H]2O (stereo not given in full)	4.3%
COC(=O)c1cc(-c2ccc(OC)c(OC)c2)on1	-8.12%

Structure (SMILES)	growth inhibition
O=c1cc(-c2ccccc2)oc2cc(OCc3ccccc3)cc(O)c12	2.87%
Cc1ccc2c(c1)c(C)cc(=O)n2CCC(=O)O	-4.29%
C=C(C)[C@@H]1CC=C(CN2CCC(N3CCC(C(=O)N4CCCC4)CC3)CC2)CC1	-0.183%
OCCC1CN(Cc2ccccc2-c2ccco2)CCN1C1CCCC1 (stereo not given)	-5.78%
O=C1NCC2=C1C(c1ccccc1)Nc1ccccc1N2 (stereo not given)	6.48%
O=C(Cc1cccc2ccccc12)N1CC[C@@]2(O)CCCC[C@H]2C1	-9.85%
Cc1cc(=O)oc2cc(OC(C)C(=O)NCC3CCCO3)ccc12 (stereo not given)	-2.4%
COc1ccc(/C=C2\CC/C(=C\c3ccc(OC)c(OC)c3)C2=O)cc1OC	-15.8%
CC1(C)NC(C(=O)O)Cc2c1[nH]c1ccccc21 (stereo not given)	7.2%
COC(=O)c1[nH]c(=O)c2ccccc2c1O	-11.7%
Cc1ccc(Nc2ncccc2C(=O)O)cc1C	-4.41%
Cc1c(Cc2ccccc2)c(=O)oc2c(CN(C)C)c(O)c(Cl)cc12	-2.33%
COc1cccc(N2C(=O)[C@H]3C(C(=O)c4cnccn4)=NN[C@H]3C2=O)c1	-1.02%
CCOC(=O)C1(Cc2cccc(Cl)c2)CCCN(C2CCN(C(C)=O)CC2)C1 (stereo not given)	-10.8%
COc1ccc(C(=O)Nc2ncc3c(n2)CC(C)CC3=O)cc1 (stereo not given)	-12.5%
COc1ccc(CC(=O)N2CC3(C)CC2CC(C)(C)C3)cc1OC (stereo not given)	12.2%
C=C(C)c1nc2cc(OC)c(OC)cc2c(=O)o1	12.6%
Nc1cccc2c1nnn2C1OC(CO)C(O)C(O)C1O (stereo not given)	-0.754%
CC(C)NC(=O)C1(c2ccccc2)CCOCC1	-8.01%
CCN(CC)CCN1C(=O)C(=O)/C(=C(/O)c2c(C)[nH]c(C(=O)OC)c2C)C1c1cccnc1 (stereo not given)	-4.71%
Cc1ccccc1NC(=O)NCCc1c[nH]c2ccccc12	17.7%
CC(C)c1ccc(/C=C/C(=O)O)cc1	-10.9%
Cc1ccc2c(c1)C1OCCC1C1N2C(=O)C2C(C(=O)O)C3C=CC21O3 (stereo not given)	-2.86%
COc1ccc(C=NCC2COc3ccccc3O2)cc1OC (stereo not given)	13.6%

Structure (SMILES)	growth inhibition
COc1cccc(C2CC(=O)C3=C(C2)Nc2ccccc2N(C(=O)CCC(=O)O)C3c2ccc(F)cc2)c1 (stereo not given)	3.39%
CC(C)CN1CC(C(=O)O)CC1=O (stereo not given)	-3.33%
COc1ccc2c(c1OC)C(=O)N1C2SC[C@H]1C(=O)NC1CC(C)(C)NC(C)(C)C1 (stereo not given in full)	2.59%
O=C(CN1C(=O)/C(=C/c2cccc(Br)c2)SC1=S)Nc1cccnc1	-5.73%
O=C(O)c1ccc(OCCn2ccnc2)cc1	-4.4%
COc1ccccc1OCC(=O)O	-2.4%
CCOCCn1c(C(C)O)nc2ccccc21 (stereo not given)	-8.58%
O=c1ccc2c(o1)/C(=C/C=C(Cl)Cl)CCC2	-2.29%
CC(C)NS(=O)(=O)c1ccc(OCC(=O)Nc2cccc(F)c2)cc1	4.62%
Cc1csc(CCc2nc(C)cs2)n1	0.825%
COc1cc(C(=O)N/C(=C\c2cn(C)c3ccccc23)C(=O)NCCCO)cc(OC)c1OC	13.5%
COc1c2occc2c(OC)c2c(=O)cc(C(F)(F)C(F)(F)F)oc12	-5.37%
CC(=O)NC(Cc1c[nH]c2ccccc12)C(=O)N/N=C/c1ccccc1 (stereo not given)	13.4%
NS(=O)(=O)c1ccc(CCNC(=O)C2CCCN2C(=O)OCc2ccccc2)cc1 (stereo not given)	-1.5%
Cc1[nH]c2ccccc2c1C(=O)C(=O)NCc1ccco1	5.84%
Clc1ccc2c(c1)[C@H]1OCC[C@H]1[C@@H](c1ccco1)N2	1.42%
Cc1cccc2c1CC(C)(C)N/C2=C\C(N)=O	1.18%
CC(=O)C1=C(O)C(=O)OC1c1ccc(C)cc1 (stereo not given)	14.7%
CC1(C)CC(CC(=O)O)(c2ccc(Cl)cc2)CCO1 (stereo not given)	4.78%
O=C1OC(=O)C2C1[C@@H]1CC[C@H]2O1 (stereo not given in full)	-14%
COc1ccc(CNC(=O)N[C@H](C(=O)O)C(C)C)cc1OC	-0.856%
Cn1c(Oc2ccc3c(c2)OCO3)nc2c1c(=O)n(Cc1ccccc1)c(=O)n2C	5.1%
COc1c2c(nc3occc13)C(CC=C(C)C)(OC)C(O)CC2 (stereo not given)	3.58%
Cc1nc2ccccc2n1CC(=O)NC1CCCC1	-8.15%

Structure (SMILES)	growth inhibition
Nc1nc2c(nc(SCc3ccccc3Br)n2C2OC(CO)C(O)C2O)c(=O)[nH]1 (stereo not given)	-22.3%
Cc1ccc2nc(N=C(N)N)nc(C)c2c1	-4.91%
O=C(CC(NC(=O)OCc1ccccc1)C(=O)O)OCc1ccccc1 (stereo not given)	0.482%
CC1(C)CC(C(CC(=O)O)c2ccccc2)CCO1 (stereo not given)	-0.107%
CN(Cc1c(C(=O)N(C)Cc2ccccc2)nc2ccccn12)CC1Cc2ccccc2O1 (stereo not given)	11.4%
CC(C)N(Cc1nccn1C)C(=O)CC1C(=O)NCCN1Cc1ccccc1C(F)(F)F (stereo not given)	-0.671%
O=C(NCCc1nc2ccccc2[nH]1)c1cccc(Br)c1	2.71%
COC1CCN(Cc2cn(Cc3ccccc3)nc2-c2cc3ccccc3o2)CC1	3.22%
CCOC(=O)C1=C(N)Oc2c(oc(CO)cc2=O)C1c1ccc(F)c(F)c1 (stereo not given)	-16.3%
COc1cc2c(cc1OC)C1(CCCC1)CNC2c1cccc([N+](=O)[O-])c1 (stereo not given)	-7.37%
O=C(O)C[C@@H](O)C(=O)O	-8.31%
C=CCc1cccc2cc(C(=O)Nc3ccc(CC(=O)O)cc3)c(=O)oc12	-7.68%
C/C(NC(=O)c1cccs1)=C1\C(=O)C[C@@H]2[C@H]1C2(C)C	1.59%
Cc1cc(Cl)cc2c1NC(=O)[C@]21[C@@H]2C(=O)N(Cc3ccccc3)C(=O)[C@@H]2[C@@H]2CCCN21	6.75%
COc1ccc(CNC(=O)C2CCCN2C)cc1OC (stereo not given)	-16.4%
CCc1cc2c(=O)c(-c3ccc4c(c3)OCCO4)coc2c(CN2CCCCC2C)c1O (stereo not given)	-11.5%
CC(C)c1ccc2[nH]c3c(c2c1)CCCC3=O	0.593%
Cc1ccc(S(=O)(=O)Oc2ccccc2/C=N/N=C(N)N)cc1	9.9%
CCCCOn1c(C)c(C(C)=O)c2c3no[n+]([O-])c3ccc21	-14.4%
CCNC(=S)N1CCN(CCN2C(=O)c3cccc4cccc(c34)C2=O)CC1	2.01%
CC12CCC(C(=O)NCc3ccccn3)(OC1=O)C2(C)C (stereo not given)	-9.47%
Cc1ccc2[nH]c3c(c2c1)CN(C(=O)CN1CCSCC1)CC3	-8.61%
COc1ccc(CCNC(=O)CC(c2ccccc2)c2cccc(C)c2O)cc1OC (stereo not given)	-1.09%

— PubChem BioAssay AID504594 (Broad Institute, 2011)
